In PubChem BioAssay (EPA / NIEHS) one finds AC50 and outcome data, which are given here for 23 compounds.

The structures appear in SMILES notation. Results filed as inconclusive are left out. Some compounds were tested as several samples or in several runs, with calls that do not always agree. Activity calls are given as the source filed them. How the source made its calls, unless noted: active means hit-call score of the fitted dose curve at least 0.9, where 1 is the maximum; inconclusive means response in the unintended direction; inactive means score below 0.9.

Chain of Estrogen receptor (Homo sapiens) (P03372 whole entry, looked up): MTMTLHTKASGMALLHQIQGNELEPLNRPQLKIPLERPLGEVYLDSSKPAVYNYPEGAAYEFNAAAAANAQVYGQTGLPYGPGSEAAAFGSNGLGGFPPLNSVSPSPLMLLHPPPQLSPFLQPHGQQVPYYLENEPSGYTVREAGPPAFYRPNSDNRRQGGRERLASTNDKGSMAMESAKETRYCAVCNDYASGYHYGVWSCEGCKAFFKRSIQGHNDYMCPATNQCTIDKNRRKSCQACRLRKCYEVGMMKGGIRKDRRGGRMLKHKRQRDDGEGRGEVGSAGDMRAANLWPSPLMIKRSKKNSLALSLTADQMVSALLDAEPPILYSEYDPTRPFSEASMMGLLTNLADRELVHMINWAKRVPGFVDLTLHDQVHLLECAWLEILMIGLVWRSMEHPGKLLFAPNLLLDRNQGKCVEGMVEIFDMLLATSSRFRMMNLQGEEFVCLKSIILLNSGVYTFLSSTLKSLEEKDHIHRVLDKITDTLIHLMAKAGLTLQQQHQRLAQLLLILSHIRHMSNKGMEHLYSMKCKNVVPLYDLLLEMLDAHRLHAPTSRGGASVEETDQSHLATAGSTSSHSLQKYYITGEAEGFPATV

Tested on in one test: not listed separately
As to the kind of experiment: CCTE_Shafer_MEA_dev_active_electrodes_number: CCTE's Neural Network Formation Assay for Number of Active Electrodes, Shafer Lab (AID 2284040).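 On AC50: potency for loss of active electrodes versus DMSO so lower counts are hits.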 In a few lines:
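Rat cortical primary cultures, 1.5 x 10^5 cells/well, PEI-coated MEA, laminin drop. Continuous exposure DIV 0–12; full media/compound change DIV 5, 9. Readout: electrodes with mean firing ≥5 spikes/min; AUC across days; loss vs DMSO.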
As a reminder, the AC50 is the concentration giving half of the maximal activity seen. Consider `CC(C)(C)C(=O)CC(=O)C(F)(F)C(F)(F)C(F)(F)F`, for which the AC50 is 25.2 µM (active).
On to `FC(F)(F)C(F)(F)CNCC(F)(F)C(F)(F)F`, for which the outcome was inactive.
In the case of `O=S(=O)(OCC(F)F)C(F)(F)F`, the result was inactive.
For `OCC(F)(F)C(F)(F)C(F)(F)F`, the compound was classed as inactive.
For `CC(CCl)OP(=O)(OC(C)CCl)OC(C)CCl` (configuration not stated), the AC50 was 50 µM (active) and the compound was classed as inactive.
Regarding `FC(F)(F)C(F)(F)C(F)(F)C(F)(F)C(F)(F)CCI`, the half-maximal activity concentration (AC50) was 15 µM (active).
For the compound `O=C(O)C(F)(F)C(F)(F)C(F)(F)C(F)(F)C(F)(F)C(F)(F)C(F)(F)C(F)(F)Cl`, the compound was called inactive.
Take `O=C(O)C=C(C(F)(F)F)C(F)(F)F`: the compound was classed as inactive.
With `O=S(=O)(OCCOC(F)(F)F)C(F)(F)F`, the call was inactive.
The same measure, in the same setting: the entry for `OCC(F)(F)C(F)(F)C(F)(F)C(F)F` is “inactive”; for `OC[C@@H](O)[C@@H](O)[C@H](O)[C@@H](O)CO` it is “inactive”.
Same read-out and setting: next, `OCC(F)(F)C(F)(F)C(F)(F)C(F)(F)C(F)(F)C(F)F`: “inactive”; `N=C(N)C(F)(F)C(F)(F)C(F)(F)C(F)(F)C(F)(F)C(F)(F)C(F)(F)F`: “inactive”.
On the same count and under the same terms, next, `O=P(O)(O)OCCC(F)(F)C(F)(F)C(F)(F)C(F)(F)C(F)(F)C(F)(F)F`: “inactive”; `O=C(O)C(F)(F)C(F)(F)C(F)F`: “inactive”.
With `OCCCC(F)(F)C(F)(F)C(F)(F)F`, the result was inactive.

The next test has as its target Estrogen receptor (Homo sapiens) (UniProt P03372). The test is described as follows: CCTE_Deisenroth_AIME_384WELL_LUC_Shift: CCTE's 384-well Estrogen Receptor Transactivation Assay with AIME metabolic competence data shift (ERTA luciferase; difference in metabolism positive and negative), Deisenroth Lab (AID 2284041; active means hit-call score of the fitted dose curve at least 0.9, where 1 is the maximum; inactive means score below 0.9;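 further: shift is response with S9 minus without S9 so positive means metabolism raised ER signal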). In a few lines:
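Here, parent compounds undergo 2 h phase I metabolism by PB/BNF-induced rat S9 before 24 h transactivation in VM7Luc4E2 cells; the curve models S9-positive minus S9-negative response over a 10-point series.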
As to `C(=C(c1ccccc1)c1ccccc1)c1ccccc1`, the AC50 was 0.869 µM (active).
On to `CCCCCCC(C)OC(=O)CCCCC(=O)OC(C)CCCCCC` (configuration not stated), for which the outcome was inactive.
Still for that read-out and setting: the entry for `CC/C=C\CCOC(C)=O` is “inactive”.
Still for that read-out and setting: next, `CCN(Cc1cccc(S(=O)(=O)O)c1)c1ccc(C(=C2C=CC(=[N+](CC)Cc3cccc(S(=O)(=O)O)c3)C=C2)c2ccc(O)cc2S(=O)(=O)[O-])cc1`: “inactive”.
Still for that read-out and setting: next, `CNC(=S)NC`: “inactive”.

Tested on in the next test: not listed separately
The test is described as follows: CCTE_Shafer_MEA_dev_bursting_electrodes_number: CCTE's Neural Network Formation Assay for Number of Bursting Electrodes, Shafer Lab (AID 2284043).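 On AC50: potency is for loss of bursting electrodes relative to DMSO.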 In a few lines: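 Primary rat cortical neurons were cultured on PEI-coated 48-well MEA plates (16 electrodes/well) and exposed from plating through day 12, with compound renewed at feeds on DIV 5 and 9. Electrodes bursting ≥1 per 2 min were counted on DIV 5, 7, 9, 12; trapezoidal AUC taken.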
With `C=CC(=O)OCC(F)(F)C(F)(F)C(F)(F)C(F)(F)COC(=O)C=C`, the concentration at half-maximal activity (AC50) was 2.08 µM (active).
Turning to `O=C(O)C(F)(F)C(F)(F)C(F)(F)F`, the outcome was inactive.
On to `CC(C)(C)C(=O)CC(=O)C(F)(F)C(F)(F)C(F)(F)F`, for which the concentration at half-maximal activity (AC50) is 15 µM (active).
For `FC(F)(F)C(F)(F)CNCC(F)(F)C(F)(F)F`, the result was inactive.
Same read-out and setting: next, `O=S(=O)(OCC(F)F)C(F)(F)F`: “inactive”; `OCC(F)(F)C(F)(F)C(F)(F)F`: “inactive”; `CC(CCl)OP(=O)(OC(C)CCl)OC(C)CCl` (configuration not stated): “inactive”.
Turning to `FC(F)(F)C(F)(F)C(F)(F)C(F)(F)C(F)(F)CCI`, the concentration at half-maximal activity (AC50) is 0.822 µM (active).
For the compound `O=C(O)C(F)(F)C(F)(F)C(F)(F)C(F)(F)C(F)(F)C(F)(F)C(F)(F)C(F)(F)Cl`, the call was inactive.
The same measure, in the same setting: the entry for `O=C(O)C=C(C(F)(F)F)C(F)(F)F` is “inactive”; for `OC[C@@H](O)[C@@H](O)[C@H](O)[C@@H](O)CO` it is “inactive”; for `OCC(F)(F)C(F)(F)C(F)(F)C(F)(F)C(F)(F)C(F)F` it is “inactive”.
Still for that read-out and setting: the entry for `N=C(N)C(F)(F)C(F)(F)C(F)(F)C(F)(F)C(F)(F)C(F)(F)C(F)(F)F` is “inactive”.
With `O=P(O)(O)OCCC(F)(F)C(F)(F)C(F)(F)C(F)(F)C(F)(F)C(F)(F)F`, the AC50 is 0.1 µM (active).
Consider `O=C(O)C(F)(F)C(F)(F)C(F)F`, for which the call was inactive.
